A short description of experiment [1]: qHTS RealTime-Glo MT Cell Viability Assay in HepG2 cells - 40 hour (AID 1224870). Also: nearly all actives have a fitted effect of over 50% in size. Also: potency is read from the fitted curve at half-maximal effect. An outline of the steps:
(§1)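 Real-time viability: cells seeded at 600 per well together with NanoLuc and cell-permeant prosubstrate, compounds added after 5 h incubation. Luminescence tracked at 0, 8, 16, 24, 32 and 40 h of exposure.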
On the technique in general: Quantitative high-throughput screening tests each substance at several concentrations.

The nature of experiment [2]: A CellTox Green Cytotoxicity Assay to monitor cytotoxicity in HEK293 cells - 40 hour (AID 1224871). Also: nearly all actives have a fitted effect of over 45% in size. Also: potency is read from the fitted curve at half-maximal effect. An outline of the steps: (§2)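 Cells (HEK293, 600/well) and dye reagent are dispensed together. After 5 h at 37 C, 23 nL compound is pinned in. Plates stay at 37 C for 40 h with fluorescence read at 0h, 8h, 16h, 24h, 32h and 40h.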
A short description of experiment [3]: qHTS RealTime-Glo MT Cell Viability Assay in HEK293 cells - 16 hour (AID 1224872). Also: nearly all actives have a fitted effect of over 50% in size. Also: potency is read from the fitted curve at half-maximal effect. As to activity change, negative = cytotoxicity: top concentration of the series differs between compounds. An outline of the steps: (§3)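 HEK293 cells were seeded at 600 cells/well together with NanoLuc luciferase and cell-permeant prosubstrate, preincubated 5 h at 37 C/5% CO2, then given compound in DMSO by pintool. Luminescence from viable-cell prosubstrate reduction was read repeatedly over 40 h.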

Experiment [4] is described as follows: qHTS RealTime-Glo MT Cell Viability Assay in HEK293 cells - 40 hour (AID 1224874). Also: nearly all actives have a fitted effect of over 50% in size. The following applies: RealTime-Glo luminescence; max response: stronger effect = lower value. A digest of the protocol:
(§4)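 Real-time viability in HEK293: signal arises when living cells convert a prosubstrate for NanoLuc in the medium, so luminescence tracks viable cell number. Compound (23 nL, DMSO) added 5 h post-seeding; kinetic reads at 0–40 h, 37 C.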

A short description of experiment [5]: A CellTox Green Cytotoxicity Assay to monitor cytotoxicity in HEK293 cells - 24 hour (AID 1224875). Also: nearly all actives have a fitted effect of over 45% in size. Also: potency is read from the fitted curve at half-maximal effect. As to activity change: series mostly up to about 77 µM. An outline of the steps: as §2
Experiment [6] is described as follows: A CellTox Green Cytotoxicity Assay to monitor cytotoxicity in HepG2 cells - 16 hour (AID 1224876). Also: nearly all actives have a fitted effect of over 45% in size. Also: potency is read from the fitted curve at half-maximal effect. An outline of the steps: (§5)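 Cells and non-lytic dye reagent are dispensed together (600 HepG2 cells/well) and incubated 5 h before DMSO compound transfer. Kinetic fluorescence is then recorded in the same wells during 40 h at 37 C.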
Experiment [7] is described as follows: qHTS RealTime-Glo MT Cell Viability Assay in HepG2 cells - 32 hour (AID 1224877). Also: nearly all actives have a fitted effect of over 55% in size. Also: potency is read from the fitted curve at half-maximal effect. A digest of the protocol: (§6)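 HepG2 cells were seeded at 600 cells/well together with NanoLuc luciferase and a cell-permeant prosubstrate, preincubated 5 h at 37 C/5% CO2, then pin-dosed with compounds in DMSO. Nonlytic luminescence from viable cells was read at each time point.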

Experiment [8] in a line: A CellTox Green Cytotoxicity Assay to monitor cytotoxicity in HepG2 cells - 24 hour (AID 1224878). Also: nearly all actives have a fitted effect of over 45% in size. Also: potency is read from the fitted curve at half-maximal effect. A digest of the protocol:
as §5

The nature of experiment [9]: A CellTox Green Cytotoxicity Assay to monitor cytotoxicity in HepG2 cells - 40 hour (AID 1224879). Also: nearly all actives have a fitted effect of over 40% in size. Also: potency is read from the fitted curve at half-maximal effect. A digest of the protocol: as §5
Experiment [10] is described as follows: qHTS RealTime-Glo MT Cell Viability Assay in HEK293 cells - 0 hour (AID 1224880). An outline of the steps:
as §4

A short description of experiment [11]: A CellTox Green Cytotoxicity Assay to monitor cytotoxicity in HEK293 cells - 32 hour (AID 1224881). Also: nearly all actives have a fitted effect of over 40% in size. Also: potency is read from the fitted curve at half-maximal effect. A digest of the protocol:
as §2

Experiment [12] is described as follows: A CellTox Green Cytotoxicity Assay to monitor cytotoxicity in HepG2 cells - 0 hour (AID 1224882). Also: nearly all actives have a fitted effect of over 35% in size. An outline of the steps:
as §5

Experiment [13] can be described thus: A CellTox Green Cytotoxicity Assay to monitor cytotoxicity in HepG2 cells - 32 hour (AID 1224883). Also: nearly all actives have a fitted effect of over 50% in size. Also: potency is read from the fitted curve at half-maximal effect. An outline of the steps:
as §5

The nature of experiment [14]: A CellTox Green Cytotoxicity Assay to monitor cytotoxicity in HEK293 cells - 8 hour (AID 1224884). Also: nearly all actives have a fitted effect of over 35% in size. An outline of the steps:
as §2

The nature of experiment [15]: qHTS RealTime-Glo MT Cell Viability Assay in HepG2 cells - 16 hour (AID 1224885). Also: nearly all actives have a fitted effect of over 50% in size. Also: potency is read from the fitted curve at half-maximal effect. An outline of the steps:
as §6

Experiment [16] in a line: qHTS RealTime-Glo MT Cell Viability Assay in HEK293 cells - 8 hour (AID 1224887). Also: nearly all actives have a fitted effect of over 50% in size. Also: potency is read from the fitted curve at half-maximal effect. As to activity change, negative = cytotoxicity: top concentration of the series differs between compounds. An outline of the steps: as §4
A short description of experiment [17]: A CellTox Green Cytotoxicity Assay to monitor cytotoxicity in HEK293 cells - 16 hour (AID 1224888). Also: nearly all actives have a fitted effect of over 35% in size. Also: potency is read from the fitted curve at half-maximal effect. An outline of the steps:
as §2

Experiment [18] can be described thus: qHTS RealTime-Glo MT Cell Viability Assay in HepG2 cells - 0 hour (AID 1224889). Also: nearly all actives have a fitted effect of over 50% in size. An outline of the steps:
as §6

A short description of experiment [19]: qHTS RealTime-Glo MT Cell Viability Assay in HEK293 cells - 24 hour (AID 1224886). Also: nearly all actives have a fitted effect of over 50% in size. Also: potency is read from the fitted curve at half-maximal effect. As to activity change, negative = cytotoxicity: top concentration of the series differs between compounds. A digest of the protocol: as §3
Experiment [20] in a line: qHTS RealTime-Glo MT Cell Viability Assay in HepG2 cells - 8 hour (AID 1224873). Also: nearly all actives have a fitted effect of over 55% in size. A digest of the protocol:
as §1

Where “and” joins values, the source holds several entries; their conditions need not be identical. Identical values can stand only once. Results filed as inconclusive are left out. A structure can be active in one record and inactive in another. Calls of active or inactive are those of the source. Calls follow the shape of the dose curve; as a rule, active = well fitted curve in the direction sought with a large enough effect in the repeat runs; inconclusive = weak or mixed curves; inactive = no such curve, though single readings can be large; an effect the other way counts as inactive or inconclusive.
% is scaled to controls: 0 for no effect and ±100 for the full control effect.

Consider `C[C@](N)(Cc1ccc(O)cc1)C(=O)O`, for which the activity change, negative = cytotoxic in [1] is 4.28% [at 6.97 µM] (inactive); in experiment [7], 3.47% [at 6.97 µM] (inactive); in experiment [15], -0.0046% [at 6.97 µM] (inactive). Also, the cytotoxicity increase is 1.26% [at 6.97 µM] (inactive) in [2]; -1.17% [at 6.97 µM] (inactive) in [6]; -2.6% [at 6.97 µM] (inactive) in [9]; 3.03% [at 6.97 µM] (inactive) in experiment [11]; -6.04% [at 6.97 µM] (inactive) in experiment [13]; 2.1% [at 6.97 µM] (inactive) in experiment [14]. Besides, the activity change, negative = cytotoxicity in [3] was 1.36% [at 6.97 µM] (inactive); in [10], 0.416% [at 6.97 µM] (inactive); in [16], 3.77% [at 6.97 µM] (inactive); in experiment [18], -5.13% [at 6.97 µM] (inactive). Also, the max response in experiment [4] was 0.763% (inactive). The activity change in [5] is 2.77% [at 6.97 µM, stronger effect = higher value] (inactive); in experiment [17], 4.06% [at 6.97 µM, stronger effect = higher value] (inactive). The cytotoxicity is -1.48% [at 6.97 µM] (inactive) in [8] and 0.583% [at 6.97 µM] (inactive) in [12].

In the case of `N=C(N)c1ccc2cc(OC(=O)c3ccc(N=C(N)N)cc3)ccc2c1`, the Potency entry in experiment [1], in [2], in experiment [3], in experiment [5], in [6] and in experiment [7] was “inactive” each time. The Potency entry in experiment [8], in experiment [9], in experiment [10], in experiment [11], in [12] and in experiment [13] was “inactive” throughout. Moreover, the Potency entry in experiment [14], in experiment [15], in experiment [19], in experiment [16], in experiment [17] and in experiment [18] was “inactive” each time. The max response in experiment [4] is 1.38% (inactive).

On to `NC(=O)Nc1ccccc1`, for which the Potency result in experiment [1], in experiment [2], in [3], in experiment [20], in experiment [5] and in experiment [6] was “inactive” in each case. In addition, the Potency entry in experiment [7], in experiment [9], in [10], in [12], in experiment [13] and in [14] was “inactive” each time. Also, the Potency result in experiment [19], in experiment [16], in experiment [17] and in experiment [18] was “inactive” each time.

`C[N+](C)(C)CC(O)CC(=O)[O-]` (stereo not drawn): the Potency entry in experiment [1], in [2], in experiment [3], in [5], in experiment [6] and in experiment [7] was “inactive” each time. For the same compound, the Potency result in [8], in [9], in experiment [10], in experiment [12], in [13] and in experiment [14] was “inactive” throughout. Besides, the Potency result in experiment [15], in experiment [16], in experiment [17] and in experiment [18] was “inactive” throughout. Also, the max response in experiment [4] was -3.45% (inactive).

For `O=C(O)CCCc1ccccc1`, the Potency entry in experiment [1], in [2], in [3], in [20], in experiment [5] and in [9] was “inactive” throughout. For the same compound, the Potency result in experiment [10], in experiment [13], in experiment [14], in experiment [15], in [19] and in experiment [16] was “inactive” in each case. Moreover, the Potency entry in experiment [17] and in experiment [18] was “inactive” each time.

As for `CN(C)CCCN1c2ccccc2CCc2ccc(Cl)cc21`, the Potency was 43.6 µM (active) in [1]; 49 µM (active) and 26.8 µM (active) in [2]; 43.6 µM (active) in experiment [3]; 49 µM (active) and 23.9 µM (active) in [5]; 54.9 µM (active) and 21.3 µM (active) in experiment [6]; 49 µM (active) and 23.9 µM (active) in [7]. In addition, the Potency was 38.9 µM (active) and 23.9 µM (active) in experiment [8]; 34.7 µM (active) and 23.9 µM (active) in experiment [9]; 49 µM (active) and 26.8 µM (active) in experiment [11]; 34.7 µM (active) and 23.9 µM (active) in [13]; 49 µM (active) in [15]; 38.9 µM (active) and 21.3 µM (active) in experiment [19]. For the same compound, the Potency in experiment [16] is 43.6 µM (active) and inactive; in [17] it was 54.9 µM (active) and 23.9 µM (active). In experiment [12], the Potency result is “inactive”.

Regarding `NC(=O)c1ccc([N+](=O)[O-])cc1`, the Potency result in [1], in experiment [2], in [20], in [5], in experiment [6] and in experiment [7] was “inactive” throughout. The Potency result in experiment [8], in experiment [9], in experiment [10], in experiment [11], in [12] and in experiment [13] was “inactive” throughout. Further, the Potency result in [14], in [15], in experiment [19], in experiment [16], in experiment [17] and in experiment [18] was “inactive” in each case. Moreover, the max response in experiment [4] is 2.32% (inactive).
